The full data set covers some 7,900 targets. This sample favours those with a hit. About 0.6% of all pairs of compound and target were hits. Values without a mark were called inactive.
Tests used:
Test in all cases: log2 fold change, soluble protein after heating vs DMSO (PISA); higher = thermal stabilisation; K562 cells, 10 uM, 30 min; active = over 0.2 and 3.5 SD of the protein, either way, in both replicates (recomputed)
[1] = compound: NC(=O)Nc1cc(-c2cccc(F)c2)sc1C(=O)N[C@H]1CCCNC1
Outline: (§1)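 K562 cells at 2×10^6 cells/mL were treated with 10 μM compound for 30 min. Aliquots were heated for 3 min across 48°C-58°C, pooled, and extracted in PBS with 0.5% NP-40 at 4°C; soluble protein was the supernatant after 21,000xg for 90 min. Soluble protein was quantified by TMTpro 16plex LC-MS/MS with channel sums equalised, and reported as log2 fold change in thermal stability against DMSO controls, with values from duplicates.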

[2] = compound: NC(=O)c1cnc(N[C@@H]2CCCC[C@@H]2N)nc1Nc1cccc(-n2nccn2)c1
Outline: as §1

[3] = compound: NC1(c2ccc(-c3nc4ccn5c(=O)[nH]nc5c4cc3-c3ccccc3)cc2)CCC1
Outline: as §1

[4] = compound: NCC(=O)Nc1ccc(-n2nc(C(F)(F)F)cc2-c2ccc3c(ccc4ccccc43)c2)cc1
Outline: as §1

entinostat = compound: Nc1ccccc1NC(=O)c1ccc(CNC(=O)OCc2cccnc2)cc1 [entinostat]
Outline: as §1

vorinostat = compound: O=C(CCCCCCC(=O)Nc1ccccc1)NO [vorinostat]
Outline: as §1

citarinostat = compound: O=C(CCCCCCNC(=O)c1cnc(N(c2ccccc2)c2ccccc2Cl)nc1)NO [citarinostat]
Outline: as §1

silmitasertib = compound: O=C(O)c1ccc2c(c1)nc(Nc1cccc(Cl)c1)c1ccncc12 [silmitasertib]
Outline: as §1

[5] = compound: O=C1NC(=O)C(c2cnc3ccccn23)=C1c1cn2c3c(cc(F)cc13)CN(C(=O)N1CCCCC1)CC2
Outline: as §1

[6] = compound: c1cc(OCCN2CCCCC2)cc(-c2n[nH]c3ccc(-c4nnc[nH]4)cc23)c1
Outline: as §1

UniProt P57081, sequence (P57081 whole entry, looked up): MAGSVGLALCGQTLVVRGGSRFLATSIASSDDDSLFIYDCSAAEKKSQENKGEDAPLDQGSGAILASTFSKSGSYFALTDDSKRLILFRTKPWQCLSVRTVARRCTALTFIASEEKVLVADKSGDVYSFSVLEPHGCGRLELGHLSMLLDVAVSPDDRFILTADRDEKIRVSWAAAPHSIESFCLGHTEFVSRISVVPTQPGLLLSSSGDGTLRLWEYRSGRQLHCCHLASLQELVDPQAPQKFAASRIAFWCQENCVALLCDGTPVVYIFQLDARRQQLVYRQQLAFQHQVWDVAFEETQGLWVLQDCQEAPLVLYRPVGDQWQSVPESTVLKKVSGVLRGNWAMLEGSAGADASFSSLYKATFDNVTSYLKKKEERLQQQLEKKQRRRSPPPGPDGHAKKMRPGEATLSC
UniProt Q9HCN3, sequence (Q9HCN3 whole entry, looked up): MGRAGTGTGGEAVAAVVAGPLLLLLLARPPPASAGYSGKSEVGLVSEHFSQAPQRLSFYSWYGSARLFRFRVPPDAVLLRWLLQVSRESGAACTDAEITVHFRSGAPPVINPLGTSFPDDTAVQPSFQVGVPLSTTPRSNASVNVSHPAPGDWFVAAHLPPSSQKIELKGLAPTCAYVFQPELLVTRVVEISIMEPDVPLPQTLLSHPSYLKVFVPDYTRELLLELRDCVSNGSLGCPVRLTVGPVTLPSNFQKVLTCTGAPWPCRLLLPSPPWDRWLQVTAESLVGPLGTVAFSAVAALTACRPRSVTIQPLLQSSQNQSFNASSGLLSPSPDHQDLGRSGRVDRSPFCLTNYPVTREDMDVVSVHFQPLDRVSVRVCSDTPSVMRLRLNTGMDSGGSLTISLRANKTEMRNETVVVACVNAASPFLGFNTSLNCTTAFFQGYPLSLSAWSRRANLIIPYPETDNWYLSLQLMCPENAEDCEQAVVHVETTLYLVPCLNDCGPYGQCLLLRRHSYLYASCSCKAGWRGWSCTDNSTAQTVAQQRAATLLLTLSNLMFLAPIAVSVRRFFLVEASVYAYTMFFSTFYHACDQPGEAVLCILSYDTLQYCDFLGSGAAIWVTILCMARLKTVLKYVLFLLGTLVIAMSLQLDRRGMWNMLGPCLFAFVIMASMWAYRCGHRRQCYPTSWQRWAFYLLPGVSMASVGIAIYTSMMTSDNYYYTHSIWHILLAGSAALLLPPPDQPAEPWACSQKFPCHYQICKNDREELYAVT
UniProt Q7Z3V4, sequence (Q7Z3V4 whole entry, looked up): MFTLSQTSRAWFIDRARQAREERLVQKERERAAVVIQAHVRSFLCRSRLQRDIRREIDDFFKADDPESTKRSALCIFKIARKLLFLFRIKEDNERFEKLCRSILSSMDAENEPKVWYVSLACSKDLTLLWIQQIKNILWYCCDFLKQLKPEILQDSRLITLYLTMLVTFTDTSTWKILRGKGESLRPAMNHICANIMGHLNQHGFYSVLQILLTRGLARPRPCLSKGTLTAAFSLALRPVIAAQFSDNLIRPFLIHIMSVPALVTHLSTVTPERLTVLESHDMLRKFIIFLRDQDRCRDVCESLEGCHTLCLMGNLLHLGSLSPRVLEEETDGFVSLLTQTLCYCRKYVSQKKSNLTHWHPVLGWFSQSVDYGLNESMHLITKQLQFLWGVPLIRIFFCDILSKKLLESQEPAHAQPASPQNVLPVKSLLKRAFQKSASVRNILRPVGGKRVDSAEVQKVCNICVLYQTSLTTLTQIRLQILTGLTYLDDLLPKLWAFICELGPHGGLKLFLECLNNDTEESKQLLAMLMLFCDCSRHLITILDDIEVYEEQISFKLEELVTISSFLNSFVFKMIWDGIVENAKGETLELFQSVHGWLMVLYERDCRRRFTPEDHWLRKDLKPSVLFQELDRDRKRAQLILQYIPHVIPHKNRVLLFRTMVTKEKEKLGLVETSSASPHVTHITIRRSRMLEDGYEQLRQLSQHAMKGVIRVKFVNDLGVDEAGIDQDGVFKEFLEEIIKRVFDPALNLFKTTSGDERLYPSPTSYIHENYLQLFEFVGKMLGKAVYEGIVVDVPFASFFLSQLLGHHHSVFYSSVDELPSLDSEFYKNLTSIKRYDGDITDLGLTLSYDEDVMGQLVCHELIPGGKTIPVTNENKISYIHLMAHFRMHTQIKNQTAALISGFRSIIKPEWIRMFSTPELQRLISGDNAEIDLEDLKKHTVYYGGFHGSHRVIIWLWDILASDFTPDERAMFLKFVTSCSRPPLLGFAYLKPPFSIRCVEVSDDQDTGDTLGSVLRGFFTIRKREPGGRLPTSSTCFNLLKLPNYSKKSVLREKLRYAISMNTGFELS
UniProt P49815, sequence (P49815 whole entry, looked up): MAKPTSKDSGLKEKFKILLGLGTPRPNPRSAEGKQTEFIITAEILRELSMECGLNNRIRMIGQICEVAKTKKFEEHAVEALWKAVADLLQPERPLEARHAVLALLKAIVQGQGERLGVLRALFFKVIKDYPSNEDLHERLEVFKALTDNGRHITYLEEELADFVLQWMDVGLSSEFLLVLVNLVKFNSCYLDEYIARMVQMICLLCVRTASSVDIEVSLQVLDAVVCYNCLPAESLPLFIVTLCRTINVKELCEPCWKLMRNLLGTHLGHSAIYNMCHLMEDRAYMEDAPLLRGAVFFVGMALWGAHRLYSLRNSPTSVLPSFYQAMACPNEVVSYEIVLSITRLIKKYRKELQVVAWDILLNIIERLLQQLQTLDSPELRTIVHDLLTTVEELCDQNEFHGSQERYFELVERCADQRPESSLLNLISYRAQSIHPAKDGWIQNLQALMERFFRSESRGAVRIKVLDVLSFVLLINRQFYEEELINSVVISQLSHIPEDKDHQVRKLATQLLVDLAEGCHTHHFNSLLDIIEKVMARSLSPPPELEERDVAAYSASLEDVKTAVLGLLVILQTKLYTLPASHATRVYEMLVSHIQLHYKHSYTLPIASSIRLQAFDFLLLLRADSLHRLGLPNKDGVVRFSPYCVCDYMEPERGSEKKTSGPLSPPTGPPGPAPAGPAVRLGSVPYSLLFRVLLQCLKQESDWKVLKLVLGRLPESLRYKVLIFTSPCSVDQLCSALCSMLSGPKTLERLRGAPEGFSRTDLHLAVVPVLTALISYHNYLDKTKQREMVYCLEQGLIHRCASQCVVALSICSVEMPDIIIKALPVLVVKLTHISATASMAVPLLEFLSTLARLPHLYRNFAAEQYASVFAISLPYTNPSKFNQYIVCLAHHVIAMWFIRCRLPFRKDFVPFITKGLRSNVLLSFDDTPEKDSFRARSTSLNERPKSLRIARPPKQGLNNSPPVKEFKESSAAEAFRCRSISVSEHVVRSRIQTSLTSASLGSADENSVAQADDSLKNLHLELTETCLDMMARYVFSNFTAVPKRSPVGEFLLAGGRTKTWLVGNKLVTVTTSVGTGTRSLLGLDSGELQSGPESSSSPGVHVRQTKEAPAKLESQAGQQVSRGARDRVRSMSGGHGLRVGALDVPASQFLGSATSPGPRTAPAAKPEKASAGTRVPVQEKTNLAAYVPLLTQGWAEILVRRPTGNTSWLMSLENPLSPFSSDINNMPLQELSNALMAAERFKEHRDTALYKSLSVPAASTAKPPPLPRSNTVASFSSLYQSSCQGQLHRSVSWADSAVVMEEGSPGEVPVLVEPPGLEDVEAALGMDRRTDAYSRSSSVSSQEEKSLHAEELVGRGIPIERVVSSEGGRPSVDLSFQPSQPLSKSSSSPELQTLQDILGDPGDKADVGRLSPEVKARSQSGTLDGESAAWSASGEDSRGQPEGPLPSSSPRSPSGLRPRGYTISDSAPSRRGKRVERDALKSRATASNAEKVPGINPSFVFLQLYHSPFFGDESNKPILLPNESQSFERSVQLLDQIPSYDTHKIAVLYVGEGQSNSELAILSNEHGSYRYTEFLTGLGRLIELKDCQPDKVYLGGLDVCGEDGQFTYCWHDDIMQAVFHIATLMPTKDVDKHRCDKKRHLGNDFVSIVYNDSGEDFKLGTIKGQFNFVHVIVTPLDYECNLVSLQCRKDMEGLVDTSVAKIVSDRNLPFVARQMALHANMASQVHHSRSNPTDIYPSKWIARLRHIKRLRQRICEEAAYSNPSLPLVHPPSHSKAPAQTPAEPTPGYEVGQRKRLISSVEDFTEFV
UniProt Q9UDW1, sequence (Q9UDW1 whole entry, looked up): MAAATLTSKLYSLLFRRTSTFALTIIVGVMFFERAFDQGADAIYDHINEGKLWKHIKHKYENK
UniProt Q9C035, sequence (Q9C035 whole entry, looked up): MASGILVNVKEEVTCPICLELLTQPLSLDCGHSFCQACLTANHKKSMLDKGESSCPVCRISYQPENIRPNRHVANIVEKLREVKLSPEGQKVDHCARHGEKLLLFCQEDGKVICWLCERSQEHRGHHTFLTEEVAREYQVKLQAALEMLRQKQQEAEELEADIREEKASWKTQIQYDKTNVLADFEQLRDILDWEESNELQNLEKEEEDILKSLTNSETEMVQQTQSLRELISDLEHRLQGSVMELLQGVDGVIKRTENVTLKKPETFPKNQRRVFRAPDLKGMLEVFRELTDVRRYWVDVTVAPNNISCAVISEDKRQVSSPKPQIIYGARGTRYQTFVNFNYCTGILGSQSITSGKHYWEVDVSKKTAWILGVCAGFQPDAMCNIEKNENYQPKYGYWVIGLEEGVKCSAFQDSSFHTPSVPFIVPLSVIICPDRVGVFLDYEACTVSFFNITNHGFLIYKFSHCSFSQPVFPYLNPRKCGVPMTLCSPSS
UniProt Q5BJH2, sequence (Q5BJH2 whole entry, looked up): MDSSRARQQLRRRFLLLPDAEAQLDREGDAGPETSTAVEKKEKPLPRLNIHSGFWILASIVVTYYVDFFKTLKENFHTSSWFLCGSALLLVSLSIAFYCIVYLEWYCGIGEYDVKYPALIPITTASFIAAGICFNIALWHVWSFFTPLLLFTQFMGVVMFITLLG
UniProt O95857, sequence (O95857 whole entry, looked up): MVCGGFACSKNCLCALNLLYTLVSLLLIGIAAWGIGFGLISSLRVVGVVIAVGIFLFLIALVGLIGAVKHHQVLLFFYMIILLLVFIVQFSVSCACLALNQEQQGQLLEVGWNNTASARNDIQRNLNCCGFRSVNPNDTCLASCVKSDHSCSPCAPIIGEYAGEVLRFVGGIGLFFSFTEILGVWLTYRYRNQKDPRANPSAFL

Target	log2 fold change [1]	log2 fold change [2]	log2 fold change [3]	log2 fold change [4]	log2 fold change (entinostat)	log2 fold change (vorinostat)	log2 fold change (citarinostat)	log2 fold change (silmitasertib)	log2 fold change [5]	log2 fold change [6]
UQCR10 (UniProt Q9UDW1)	-0.053	-0.043	0.076	0.02	-0.003	0.187	0.045	-0.003	-0.067	-0.026
VWA3B isoform 6 (UniProt Q502W6)	–	-0.271	-0.023	-0.059	–	0.076	-0.128	0.162	-0.009	-0.076
U2AF1L5 (UniProt P0DN76)	–	0.047	0.07	-0.295	–	–	-0.28	-0.024	–	-0.146
TMEM219 (UniProt Q86XT9)	0.079	0.033	–	0.036	0.052	0.389 (active)	–	–	-0.025	–
TOM1L2 (UniProt Q6ZVM7)	0.089	-0.136	–	-0.098	0.036	–	–	–	-0.043	–
TUBA4A (UniProt C9JJQ8)	-0.035	–	–	0.053	0.093	–	0.039	–	–	0.206
TVP23C (UniProt Q96ET8)	–	-0.021	-0.023	-0.003	–	0.045	-0.297	0.132	–	0.081
WDR75 (UniProt Q8IWA0)	–	-0.004	0.173	-0.125	–	–	–	0.086	0.17	–
TRIQK (UniProt Q629K1)	0.013	–	-0.044	–	-0.083	–	–	0	-0.235	–
TRPT1 isoform 4 (UniProt Q86TN4)	0.037	0.235	0	–	0.123	–	0.029	0.059	–	-0.025
UTP20 (UniProt O75691)	–	–	–	–	–	–	–	–	0.009	–
VDAC1 (UniProt C9JI87)	-0.145	-0.166	-0.065	–	-0.158	–	-0.153	0.024	-0.09	0.044
TMEM104 (UniProt Q8NE00)	–	0.08	0.232	–	–	0.068	-0.063	0.097	0.143	-0.051
WARS1 (UniProt G3V227)	–	0.045	–	-0.115	–	–	–	–	-0.084	–
UBXN8 (UniProt O00124)	-0.139	-0.103	–	-0.344	0.046	-0.055	0.037	–	-0.05	-0.143
UBXN10 (UniProt Q96LJ8)	0.062	–	0.102	-0.426 (active)	-0.069	0.136	-0.121	-0.006	-0.031	0.037
WARS1 (UniProt G3V5U1)	-0.609	–	-0.142	–	-0.218	–	-0.608	0.297	-0.761	-0.083
TRIM23 (UniProt P36406)	-0.025	–	-0.02	-0.083	-0.01	0.06	0.015	-0.044	–	-0.026
TTC26	–	–	–	0.006	–	–	–	–	–	–

Target	log2 fold change [1]	log2 fold change [2]	log2 fold change [3]	log2 fold change [4]	log2 fold change (entinostat)	log2 fold change (vorinostat)	log2 fold change (citarinostat)	log2 fold change (silmitasertib)	log2 fold change [5]	log2 fold change [6]
TSPAN13 (UniProt O95857)	-0.091	–	-0.125	0.03	-0.109	0.002	–	0	-0.166	–
TXNRD1 isoform 7 (UniProt Q16881)	-0.083	–	–	-0.214	0.065	0.21	-0.171	–	-0.227	0.171
TMEM179B (UniProt Q7Z7N9)	-0.235	0.079	-0.255	–	0.04	-0.156	-0.019	-0.043	-0.173	-0.112
TSC2 (UniProt P49815)	-0.038	-0.074	0.214	–	-0.061	0.125	0.273	0.107	0.105	-0.594 (active)
WARS1 (UniProt G3V3P2)	-0.196	–	–	–	-0.074	–	–	–	–	–
XRCC1 (UniProt P18887)	-0.011	-0.183	–	–	0.064	0.228	–	–	-0.211	–
TMEM128 (UniProt Q5BJH2)	-0.059	-0.167	–	-0.092	-0.036	–	-0.131	–	-0.037	-0.07
WDR4 isoform 3 (UniProt P57081)	-0.103	–	–	–	-0.02	-0.118	–	–	-0.135	–
UBAP2L (UniProt F8W726)	–	–	0.083	–	–	-0.033	0.095	0.004	–	-0.066
TMEM8A (UniProt Q9HCN3)	-0.059	–	-0.393	-0.048	-0.485	-0.077	-0.037	0.053	–	-0.056
XAB2 (UniProt Q9HCS7)	–	–	0.011	–	–	–	–	0.038	0.298	–
TUT4 (UniProt Q5TAX3)	0.028	–	0.07	-0.349	0.004	-0.032	-0.161	0.094	0.322	-0.063
WDR46, A0A0G2JJL1	0.222	–	0.515	0.146	-0.113	–	-0.163	0.247	0.284	0.013
UBE2J2 isoform 3 (UniProt Q8N2K1)	-0.072	0.028	–	0.213	-0.067	0.156	0.1	–	-0.299	-0.039
UBE3B (UniProt Q7Z3V4)	0.034	-0.043	–	–	-0.046	–	–	–	-0.037	–
WARS1 (UniProt G3V339)	–	–	–	–	–	–	–	–	-0.387	–
USP48 (UniProt Q86UV5)	-0.077	–	-0.242	–	0.164	–	-0.024	0.185	–	0.076
TRIM5 (UniProt Q9C035)	-0.219	-0.085	–	-0.006	0.137	–	–	–	0.024	–
TOM1 (UniProt O60784)	0.044	–	-0.176	–	0.062	0.048	–	0.017	-0.077	–
